# Assay outcomes from PubChem.
# NS1 inh: blocks influenza NS1 protein function | AID 2326 | 270,000 compounds, 0.4% hits | Potency, µM (highest dose often 46.1 µM), for the others: top-dose activity, positive = more growth; calls by dose curve; note: actives are rising curves; nearly all actives have a fitted effect of over 50% in size
#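 Recovery from NS1-induced slow growth read by OD600 in budding yeast switched to galactose assay medium (pH 6.0, -URA) at 1:100 dilution. Compound 23 nl per well; the matching strain lacking NS1 serves as control.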
# HCV inh: blocks hepatitis C virus. Huh7.5.1 HCVcc-Cre infection, luciferase reporter, 44 h. Potency, µM (titrated, usually from 41.8 µM), inactives show top-dose activity change, negative = inhibition, most hits filed as inhibitors. 340,000 compounds, 3.4% hits. AID 651820; note: % is set by controls: 0 for no effect and ±100 for the full control effect
#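 Whole-lifecycle infectious HCVcc-Cre system; cells 1,000/well, compound then virus (~0.5 moi) added 4 h after plating, 44 h culture. Luciferase read 15 sec following 15 min substrate incubation, room temp.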
# Pf growth 48h: inhibits P. falciparum growth in the first generation, 48 h | AID 504832 | P. falciparum luciferase growth in erythrocytes, 48 h | 310,000 compounds, 5.9% hits | Potency, µM (top dose mostly 28.7 µM), for inactives: at the top dose activity change, negative = inhibition, actives largely listed as inhibitors; note: % is set by controls: 0 for no effect and ±100 for the full control effect
#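 Luciferase-expressing P. falciparum in infected erythrocytes (2% hematocrit, 0.1% parasitemia final) in RPMI 1640/0.5% Albumax were exposed to compound for 48 hours at 37 C, 5% CO2; growth read as luminescence.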
# Vaccinia mCherry: vaccinia inhibition (mCherry reporter). Vaccinia virus mCherry reporter infection, fluorescence. Potency, µM (titrated, usually from 36.5 µM), without a hit: at the highest dose activity change, negative = inhibition, most hits filed as inhibitors. 310,000 compounds, 0.63% hits; calls by dose curve; tested in A549 cells; note: % is set by controls: 0 for no effect and ±100 for the full control effect; nearly all actives have a fitted effect of over 35% in size
# Pf growth 96h: P. falciparum growth inhibition at 96 hours. P. falciparum luciferase reporter growth, 96 h. Potency, µM (titrated, usually from 28.7 µM), for inactives: at the highest dose activity change, negative = inhibition, actives largely listed as inhibitors. 320,000 compounds, 6.9% hits. AID 504834; note: % is set by controls: 0 for no effect and ±100 for the full control effect
#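 Delayed-death screen, second-generation endpoint: infected erythrocytes, 2% hematocrit, 0.05% parasitemia final; 96 hours at 37 C, 5% CO2; luciferase detection reagent; luminescence decrease equals reduced growth.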
# VACV Venus inh: vaccinia inhibition (Venus reporter); Vaccinia virus Venus reporter expression, fluorescence; Potency, µM (doses to about 36.5 µM), for inactives: at the highest dose activity change, negative = inhibition, most hits filed as inhibitors; 330,000 compounds, 0.46% hits; calls by dose curve; tested in A549 cells; note: % is set by controls: 0 for no effect and ±100 for the full control effect; nearly all actives have a fitted effect of over 30% in size
# An asterisk follows results filed as active; i = inactive; ? = inconclusive; / = no result given; [ ] = remark or other dose. Only some compounds are listed: those with a hit (about 11% of all), similar ones and a draw of the others. Unless noted, calls come from the whole dose curve; as a rule, active = well fitted inhibition curve with a large enough effect; inconclusive = small, poorly fitted or top-dose-only effect, or another doubt; inactive = no such curve, though single readings can be large or run the other way. Potency is the fitted concentration of half-maximal effect.
SMILES,NS1 inh,HCV inh,Pf growth 48h,Vaccinia mCherry,Pf growth 96h,VACV Venus inh
COc1cccc(N(CC(=O)NCCSc2ccccn2)S(=O)(=O)c2ccccc2)c1,-4%,-17%,13µM*,-12%,5%,-15%
COc1ccc(NC(=O)CCc2ccccc2)cc1S(=O)(=O)N1CCCCC1,/,-13%,?,-24%,?,-14%
Clc1ccccc1C(c1ccccc1)(c1ccccc1)n1ccnc1,-57%,?,0.64µM*,-24%,1.4µM*,-15%
COC(=O)c1c(C)cccc1C1CN=NC12Cc1ccccc1C2=O (configuration not stated),/,2%,/,?,/,-15%
CCOC(=O)C1(Cc2ccccc2Cl)CCN(S(C)(=O)=O)CC1,-5%,23%,1%,-15%,?,-2%
COc1ccc2c(ccc[n+]2[O-])c1,/,15%,/,-6%,/,-3%
c1ccc(-c2ccnc3nc(N4CCN(c5ccccc5)CC4)nn23)cc1,-16%,?,5%,/,-4%,/
COc1ccc([N+](=O)[O-])c(S(=O)(=O)c2ccc(Cl)cc2)n1,-77%,?,-7%,?,20%,10µM*
C=CCN1CC(c2nc3ccccc3n2Cc2cccc3ccccc23)CC1=O (configuration not stated),-70%,17%,?,/,12µM*,/
CCOC(=O)c1oc2ccc(S(=O)(=O)N3CCC(C)CC3)cc2c1C,-17%,2%,?,/,?,/
CC(C)[C@H]1COCCS(=O)(=O)N1Cc1ccc(Cl)cc1,-3%,17%,1%,25µM*,12%,?
CCCCCCSc1ccc(-c2nc3cc(C)ccn3c2NC2CCCCC2)cc1,/,6%,/,-3%,/,-16%
Cc1ccc(N2C(=O)CC(Cc3cc(C)cc(C)c3)C2=O)cc1 (configuration not stated),-5%,-5%,-13%,-27%,-2%,-4%
Cc1cccc(NC(=O)c2ccc([N+](=O)[O-])o2)n1,-33%,?,?,-9%,10µM*,-27%
COc1ccc(S(=O)(=O)N2CCCCC2)cc1NC(=O)CCCNC(=O)c1ccc(Cl)cc1,/,9%,?,/,?,/
CCN(CC)S(=O)(=O)c1ccc(NC(=S)NC(=O)C2CCC2)cc1,-21%,-4%,-12%,-23%,-11%,-13%
CCCCN(CC)C(=O)CSc1nc2ccccc2c(=O)n1CC1COc2ccccc2O1 (configuration not stated),3%,10µM*,1%,/,?,/
CN(C(=O)COC(=O)c1cc([N+](=O)[O-])ccc1N1CCOCC1)C1CCCCC1,/,/,/,0%,/,-12%
CCOC(=O)[C@@H]1[C@H]2COc3ccc(Br)cc3[C@@H]2N2C(=O)N(c3ccc(C(F)(F)F)cc3)C(=O)[C@@]12C,29%,-15%,?,-9%,9.3µM*,-17%
COc1cc2c(cc1OC)CN(CC(=O)Nc1ccc(C)c(S(=O)(=O)N3CCOCC3)c1)CC2,-13%,13%,?,/,12µM*,/
O=S(=O)(c1ccc(F)cc1)N1CCC(N2CCCC2)CC1,-4%,?,15%,-3%,?,-15%
CC(C)(C)NC(=O)C1CCC(CNc2c(N3CCCCC3)c(=O)c2=O)CC1 (configuration not stated),-2%,5%,-5%,-13%,-8%,-16%
COc1ccccc1NC(=O)CC(NC1CCCCC1)C(=O)O (configuration not stated),-1%,12%,22%,-10%,?,-1%
COc1ccc(Cl)cc1NC(=O)Nc1cccc([N+](=O)[O-])c1C,-7%,16µM*,?,-24%[1.46 µM],-14%,-13%
COc1cccc(NC(=O)CN(C)C(=O)c2cc(S(=O)(=O)N3CCCCC3)ccc2Cl)c1,/,?,?,-16%,?,3%
SMILES,NS1 inh,HCV inh,Pf growth 48h,Vaccinia mCherry,Pf growth 96h,VACV Venus inh
CCc1cc(/C(Cc2ccc3ccccc3n2)=N\O)c(O)cc1O,-132%,?,36%,-29%,1.7µM*,?
N/C(=N\OC(=O)c1cc([N+](=O)[O-])ccc1Cl)c1ccccn1,2%,11µM*,45%,-9%,-23%,-11%
Fc1ccc(C2CC(c3cccs3)=NN2c2ccccc2)cc1 (configuration not stated),/,?,?,-9%,-9%,-7%
Cc1[nH]n(-c2ccccc2)c(=O)c1/C=N/NC(=O)c1ccccc1F,-2%,?,/,/,2.3µM*,/
CC1(C(=O)NS(=O)(=O)C2CC2)CCCN(C(=O)COc2ccccc2)C1 (configuration not stated),/,/,/,4%,/,7%
COc1ccc(-c2nn(-c3ccccc3)cc2C(N)=O)cc1OC,9%,10%,42%,/,15µM*,/
CCN(CC)CCNc1c2c(c(C#N)c3nc4ccccc4n13)CCCC2,-12%,?,10µM*,/,/,/
CCOc1cccc(-c2nnc(SCC(=O)Nc3cc(C)ccc3OC)n2N)c1,14%,-25%,-24%,/,?,/
O=C(NCc1ccncc1)c1cccc(S(=O)(=O)N2CCc3ccccc32)c1,/,11µM*,?,/,?,/
COc1ccc(N(CC(=O)N2CCOCC2)S(C)(=O)=O)cc1Cl,5%,-2%,-14%,-8%,12µM*,4%
O=C(CSc1ccc(-c2cccs2)nn1)NCCc1ccccc1,5%,-16%,8%,-1%,2.9µM*,-17%
C#CC[N+]1(CC#Cc2ccc(C)cc2)CCCCC1,5%,?,1.7µM*,i,?,-2%
O=C(CSc1nc(-c2ccco2)cc(C(F)(F)F)n1)Nc1ccc2c(c1)OCO2,1%,3.5µM*,-1%,?,7%,?
